Assay results from PubChem BioAssay AID720541 (National Center for Advancing Translational Sciences (NCATS), 2013).
Among all 1,300 compounds or so, about 420 (32%) were called active. About 32% were inconclusive and are not listed. Calls follow the shape of the dose curve; as a rule, active = well fitted inhibition curve with a large enough effect; inconclusive = small, poorly fitted or top-dose-only effect; inactive = no such curve, though single readings can be large or run the other way. The list shows a part of the results.

Biological target: C-terminal-binding protein 1 (Homo sapiens) (UniProt Q13363)
Assay: qHTS for Inhibitors of the Phosphatase Activity of Eya2: Carboxyl-terminal binding protein (CtBP) Counterscreen for Cherry-picked Compounds; also: nearly all actives have a fitted effect of over 65% in size
Details: purified protein-protein binding, AlphaScreen, 3 h; series mostly up to 46.1 µM; activity change, negative = inhibition: at the top concentration
Summary of the method: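 Cherry-picked compounds (final 2.5 nM–46 uM) were incubated 2 h at RT with 25 nM CtBP-6xHIS and 25 nM GST-E1A. Alpha beads (20 ug/mL) were then added for 1 h, light-protected; DMSO and E1A peptide inhibitor wells set the normalization.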
% is scaled to controls: 0 for no effect and ±100 for the full control effect; potency is read from the fitted curve at half-maximal effect.

SMILES | Potency | activity change, negative = inhibition
COc1ccc(C(=O)/C=C/Nc2ccc(S(=O)(=O)Nc3nc(C)cc(C)n3)cc2)cc1OC | 12 µM (active) | 
COc1ccc(N=C2SC(C(=O)N3CCN(c4ccc([N+](=O)[O-])cc4)CC3)CC(=O)N2C)cc1 (stereo not drawn) |  | -8.15% (inactive)
Cc1nnc2sc(SCC(=O)Nc3ccc(Br)cc3)nn2c1=O | 2.13 µM (active) | 
O=C(c1cccs1)N1CCC(c2nc3c(nnn3Cc3cccc(Cl)c3)c(=O)[nH]2)CC1 | 12 µM (active) | 
CCCNC(=O)C1(C)CCN(Cc2cccc(OC(=O)c3ccccc3)c2)C1 (stereo not drawn) |  | 7.18% (inactive)
CC(C)N=c1cc2n(-c3ccc(Cl)cc3)c3ccccc3nc-2cc1Nc1ccc(Cl)cc1 | 3.38 µM (active) | 
O=C(NCCCO)c1ccc2nc(-c3ccco3)c(-c3ccco3)nc2c1 | 5.36 µM (active) | 
COc1ccc(Cl)cc1NC(=O)CCCn1c(=O)c2cccn2c2cccnc21 |  | -46.3% (inactive)
CCC(=O)N1N=C(c2ccc(C)o2)CC1c1ccc(N(C)C)cc1 (stereo not drawn) |  | -29.7% (inactive)
N#Cc1c(N)n(-c2ccc(C(=O)O)cc2)c2nc3ccccc3nc12 | 12 µM (active) | 
CCOC(=O)CNC(=O)C1CCCN(c2ncccn2)C1 (stereo not drawn) |  | 12.5% (inactive)
Nc1n[nH]c2cc(=O)n(-c3ccc(Cl)cc3)nc12 |  | -21.1% (inactive)
O=C(/C=C/c1ccco1)Oc1cccc2cccnc12 | 4.26 µM (active) | 
CS(=O)(=O)c1ccc(-c2nnc(NC(=O)C3=COCCO3)o2)cc1 |  | -24.7% (inactive)
CS(=O)(=O)c1ccc2nc(NC(=O)c3ccccc3Cl)sc2c1 |  | 8.19% (inactive)
CCC(=O)NC(c1cccs1)c1cc(Cl)c2cccnc2c1O (stereo not drawn) | 1.69 µM (active) | 
CCc1nnc(NS(=O)(=O)c2ccc(NCc3cc(Cl)cc(Cl)c3O)cc2)s1 | 4.26 µM (active) | 
COc1ccc(Nc2cc3n(c(=O)n2)CCc2cc(OC)c(OC)cc2-3)c(C)c1 | 12 µM (active) | 
Cc1cc(C)c2c(n1)sc1c(O)cc(=O)[nH]c12 |  | -12.6% (inactive)
S=C(Nc1ccc2c(c1)OCCO2)Nc1ccc2c(c1)OCO2 |  | -13.5% (inactive)

SMILES | Potency | activity change, negative = inhibition
COc1cc(NC(=O)CN2C(=O)CSc3ccc(S(=O)(=O)N4CCCC4)cc32)cc(OC)c1 |  | -78.4% (inactive)
COc1ccc(N2CCN(C(=O)CCC(=O)N3CC(C)Oc4ccc(C)cc43)CC2)cc1 (stereo not drawn) |  | -26.2% (inactive)
CN(Cc1ccccc1F)c1nc(-c2cccnc2)nc2ccccc12 |  | -15.7% (inactive)
O=C(N[C@@H]1CC[C@H](CCn2cc(-c3ccccn3)nn2)O[C@@H]1CO)c1ccncc1 | 12 µM (active) | 
CCOc1ccc(NC(=O)COc2ccc3c(c2)CCC3)cc1OC |  | -0.283% (inactive)
CN(C)c1ccc(/C=C/c2ccnc3ccc(-c4ccccc4)cc23)cc1 | 12 µM (active) | 
O=C(NC1=C(Nc2ccc(F)cc2)C(=O)c2ccccc2C1=O)c1ccc(Cl)cc1 |  | -23.9% (inactive)
COc1ccc(NC(=O)c2ccc(COc3ccccc3)o2)c(OC)c1 |  | 1.73% (inactive)
CCCc1ccc(C#N)c(SC2CC(=O)N(c3ccc(OC)cc3)C2=O)n1 (stereo not drawn) |  | -12.5% (inactive)
CN(C)c1ccc(/C=C2\C=Cc3cc(N)ccc32)cc1 | 7.57 µM (active) | 
CCOc1ccc2ccccc2c1C(=O)N[C@@H]1C(=O)N2[C@@H]1SC(C)(C)[C@@H]2C(=O)O |  | -4.22% (inactive)
Cc1ccc(NC(=O)CSc2cccc3cccnc23)c(C)c1 | 9.53 µM (active) | 
CC1CCCCC1Nc1nc2ccc(Cl)cc2n2cnnc12 (stereo not drawn) |  | -14.8% (inactive)
Cc1nc([N+](=O)[O-])cn1CC(O)c1ccc2c(c1)OCO2 (stereo not drawn) |  | -1.54% (inactive)
COc1ccc(N)cc1-n1c(C)ccc1C |  | -6.45% (inactive)
CCc1ccc(NC(=O)COC(=O)c2ccccc2OCC(=O)N(C)C)cc1 |  | 8.66% (inactive)
CC(=O)c1ccc(OC(=O)/C=C/c2ccccc2)cc1 | 0.536 µM (active) | 
COc1ccc(NC(=O)c2cc(-c3ccco3)nc3ccccc23)cn1 |  | -10.6% (inactive)
CCC(C)Nc1ccc(NC(C)CC)cc1 (stereo not drawn) | 0.0849 µM (active) | 
CCc1ccc2[nH]c3nc(SCC(=O)NCC4CCCO4)nnc3c2c1 (stereo not drawn) | 4.78 µM (active) | 

SMILES | Potency | activity change, negative = inhibition
Cc1ccc(-n2nnnc2C(=Cc2ccc(N(C)C)cc2)c2nnnn2-c2ccc(C)cc2)cc1 |  | 6.55% (inactive)
CSc1cccc(NC(=O)CCCOc2cc(=O)n(C)c3ccccc23)c1 |  | 3.84% (inactive)
COc1ccc(-c2csc(-c3ccc(C(=O)O)cc3)n2)cc1 |  | -13.9% (inactive)
COc1ccc(Nc2nc(C(C)(C)C)nc3c2nnn3Cc2ccccc2Cl)cc1OC |  | -19% (inactive)
COc1ccc(CNC(=O)C2CCN(S(=O)(=O)c3ccc4nc5c(c(C(=O)O)c4c3)CCCC5)CC2)cc1 | 12 µM (active) | 
Cc1csc(NC(=O)CSc2ccc(-c3ccccn3)nn2)n1 | 4.26 µM (active) | 
Cc1oc2cc([N+](=O)[O-])c(O)c([N+](=O)[O-])c2c1C(=O)c1ccc(Cl)cc1 | 16.9 µM (active) | 
Cc1ccc(C(=O)N2CCN(c3ccc(NC(=S)NC(=O)c4cccs4)cc3)CC2)cc1 |  | -26.7% (inactive)
O=S(=O)(c1ccc(Cl)s1)N1CCc2ccccc2C1 |  | 65.2% (inactive)
Cc1csc(NC(=O)c2cc(=O)[nH]c3ccccc23)n1 | 19 µM (active) | 
COCCn1c(C)cc(C(=O)COC(=O)c2ccccc2Br)c1C |  | -24.1% (inactive)
COc1ccc(-c2noc(N3CCC(C(=O)Nc4cc(OC)ccc4OC)CC3)n2)cc1 |  | -27.5% (inactive)
COC(=O)c1c(C)[nH]c(C(=O)C(C)OC(=O)C2CC(=O)N(c3ccc(C)cc3)C2)c1C (stereo not drawn) |  | -17.4% (inactive)
CC1CCCN(S(=O)(=O)c2ccc(C(=O)Nc3nnc(-c4ccco4)o3)cc2)C1 (stereo not drawn) |  | -45.9% (inactive)
CCOC(=O)Cc1nnc(NC(=O)CSc2nnc3c(n2)[nH]c2ccccc23)s1 | 15.1 µM (active) | 
C=CCn1c(C)cc(C(=O)COc2ccc(N(C)S(=O)(=O)c3ccc(NC(C)=O)cc3)cc2)c1C |  | -22.4% (inactive)
CCC(=O)Nc1ccc(C(=O)COC(=O)c2nc3nccc(C)n3n2)cc1 |  | -5.45% (inactive)
CC1=C/C(=C\c2ccc(N(C)C)cc2)c2ccccc21 | 7.57 µM (active) | 
